Compound activity deposited in PubChem by The Scripps Research Institute Molecular Screening Center.
An excerpt weighted towards active compounds, which were near 3.5% of everything screened.
FBW7 act: human FBW7 E3 ligase activation, primary screen; Q969H0; AlphaScreen FBW7–phospho-cyclin E peptide binding, activator screen; normalized activity (activation), % at 26.1 µM; 0.13% of 650,000 active; AID 1259310; in the data active = normalized activity above about 1.9%;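 note: purified mutant Fbw7 with reduced substrate affinity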
Target sequence (Q969H0 whole entry, looked up): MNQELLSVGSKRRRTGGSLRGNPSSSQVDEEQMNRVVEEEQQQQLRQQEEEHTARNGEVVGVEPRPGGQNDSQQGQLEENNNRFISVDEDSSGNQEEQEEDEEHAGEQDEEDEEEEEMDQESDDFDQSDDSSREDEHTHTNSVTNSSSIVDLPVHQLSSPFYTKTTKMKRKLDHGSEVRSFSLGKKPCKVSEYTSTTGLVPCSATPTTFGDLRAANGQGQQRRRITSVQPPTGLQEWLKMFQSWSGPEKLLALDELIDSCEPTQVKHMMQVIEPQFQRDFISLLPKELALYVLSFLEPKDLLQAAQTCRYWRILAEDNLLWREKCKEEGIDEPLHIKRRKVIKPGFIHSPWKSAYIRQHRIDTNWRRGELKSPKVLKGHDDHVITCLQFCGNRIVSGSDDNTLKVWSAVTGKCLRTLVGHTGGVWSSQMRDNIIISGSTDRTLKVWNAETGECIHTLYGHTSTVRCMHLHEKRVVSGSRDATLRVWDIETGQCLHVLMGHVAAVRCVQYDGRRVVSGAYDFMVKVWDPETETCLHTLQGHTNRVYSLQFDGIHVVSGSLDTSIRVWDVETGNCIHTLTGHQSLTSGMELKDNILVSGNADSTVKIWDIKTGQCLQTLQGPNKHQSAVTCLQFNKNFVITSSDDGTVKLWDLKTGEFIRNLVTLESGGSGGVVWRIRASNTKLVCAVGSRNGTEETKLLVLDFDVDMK
GPR151 activ: human GPR151 activation; Q8TDV0; PathHunter beta-arrestin GPR151 cells, luminescence; activation, % at 11.2 µM; 1% of 650,000 active; AID 1508602; in the data active = activation above about 4.9%
MITF inh: blocks human microphthalmia-associated transcription factor; AlphaScreen MITF homodimerization, bead proximity signal; 0.91% of 650,000 active; O75030; inhibition, % at 2.6 µM; in the data active = inhibition above about 50%
TEAD-YAP inh: TEAD-YAP interaction inhibition | HEK-TIYL cells, TEAD-Gal4/YAP UAS-luciferase luminescence | inhibition, % at 9.12 µM | 1.4% of 640,000 active; in the data active = inhibition above about 32%
GPR151 confirm: confirmation of human GPR151 activators. shares compounds with GPR151 activ. GPR151 PathHunter beta-arrestin cells, luminescence, 90 min; % of EA-reagent control over plate median. activation, % at 11.2 µM. 6,700 tested, under 10 active. AID 1508609;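 active = mean percent activation across replicates above the confirmation screen cutoff of 4.91%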
GPR119 ag: counter-screen for GPR151 activators: effect on human GPR119; shares compounds with GPR151 activ; 0.3% of 6,700 active; AID 1508611; activation, % at 11.2 µM; GPR119 PathHunter beta-arrestin cells, luminescence, 90 min; 0 = compound-well median, 100 = enzyme-acceptor control;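 active = mean percent activation in the counterscreen above 29.09%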;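 note: counterscreen on off-target GPR119 to flag nonselective hits from the GPR151 activator screen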
Hits are given with their value; – = inactive; · = no result shown; ! = not confirmed by another sample.

SMILES | FBW7 act | GPR151 activ | MITF inh | TEAD-YAP inh | GPR151 confirm | GPR119 ag
CC(C)(CO)CN1CCCC(C(=O)Nc2cccc(-c3ccc(F)cc3)c2)C1 (configuration not stated) | – | 6.2 | – | – | – | –
O=C(O)c1ccc[n+](CC(=O)c2ccccc2)c1 | – | – | – | – | · | ·
O=S(=O)(c1cccc(S(=O)(=O)N2CCOCC2)c1)c1ccc(Cl)c(Cl)c1 | – | 5.5 | – | – | – | –
COc1ccc(/C=C/C(=O)Nc2nc3ccccc3n2C)cc1 | – | – | – | – | · | ·
O=S(=O)(/N=C(\Nc1nc2ccccc2[nH]1)c1ccccc1)c1ccc(F)cc1 | – | – | – | – | · | ·
CCOc1ccc(-c2nnn(CC(C)=O)n2)cc1 | – | 10.0 | – | – | – | –
O=C1NCCN(Cc2ccc(Cl)c(F)c2)C1CC(=O)N1CCCC1 (configuration not stated) | – | – | – | – | · | ·
C=CCn1c(=O)c2c(nc3n(-c4cccc(Cl)c4)c(C)c(C)n23)n(C)c1=O | – | 6.3 | – | – | – | –
COc1cc(-c2cn3c(NC(=O)c4cccs4)c(C)nc3cn2)cc(OC)c1OC | – | 5.3 | – | – | – | –
Cc1cncc2c(S(=O)(=O)N3CC[C@H](NC(=O)CN)C3)cccc12 | – | 6.1 | – | – | – | –
O=C(COc1ccccc1F)Nc1cccc(F)c1 | – | – | – | – | · | ·
O=C(Nc1ccc2c(c1)CCCN2C(=O)c1ccccc1)NC1CCCCC1 | – | – | – | – | · | ·
O=[N+]([O-])c1ccccc1CN1CCCC1 | – | – | – | – | · | ·
CCOc1cc(/C=C2\C(=O)NC(=O)N(c3cc(C)ccc3C)C2=O)ccc1O | – | 8.9 | – | – | – | –
Cc1ccc(S(=O)(=O)N2CCN(S(=O)(=O)c3ccc(C)cc3)CCN(S(=O)(=O)c3ccc(C)cc3)CC2)cc1 | – | – | – | – | · | ·
CCN(Cc1ccccc1)C(=O)Cn1c(=O)n(-c2ccc(OC)cc2)c(=O)c2ccccc21 | – | 7.9 | – | – | – | –
CN(CCC12CC3CC(CC(C3)C1)C2)Cc1nc(-c2ccccn2)no1 | – | – | – | – | · | ·
Cc1ccc(C2=Nn3c(C)nnc3SC2)cc1 | – | – | – | – | · | ·
CC(C)CC(=O)Nc1nn2c(-c3cccs3)nnc2s1 | – | 5.5 | – | – | – | –
COc1ccc(/C(C)=N\NC(=O)COc2ccc(C)cc2[N+](=O)[O-])cc1OC | – | 7.4 | – | – | – | –
COc1cccc(-c2nc(C3CCCN3C(=O)CCCC(=O)O)n3ccccc23)c1 (configuration not stated) | – | 5.7 | – | – | – | –
COc1cccc(N2CC(C(=O)NCCc3ccsc3)CC2=O)c1 (configuration not stated) | – | 5.5 | – | – | – | –
C=Cc1ccc(Cn2c(C)c(CNCCC3=CCCCC3)c(C(=O)O)c2C)cc1 | – | 6.3 | – | – | – | –
COc1cc(NC(=O)c2ccccc2Cl)ccc1NC(=O)C(C)C | – | 10.2 | – | – | – | –
O=C(c1ccccc1)N1CCC(N2CCCCC2)CC1 | – | – | – | – | · | ·
SMILES | FBW7 act | GPR151 activ | MITF inh | TEAD-YAP inh | GPR151 confirm | GPR119 ag
CC(C)NC(=O)CSc1nc(Cc2ccccc2)nc2ccccc12 | – | – | – | – | · | ·
CCOC(=O)c1nn(CCO)c2c1CN(Cc1nc(-c3ccccc3)cs1)CC2 | – | – | – | – | · | ·
CCOC(=O)C(C)ON1C(=O)c2ccccc2C1=O (configuration not stated) | – | – | – | – | · | ·
Fc1cccc2sc(Nc3nc(-c4ccccn4)cs3)nc12 | – | 7.6 | – | 50 | – | –
Nc1ccc(-c2cnc3ccc(NCc4cccc(Cl)c4)nn23)cc1 | – | – | – | – | · | ·
CCOC(=O)c1c(O)c2cc(Br)ccc2n(CC)c1=O | – | – | – | – | · | ·
O=C(Nc1ccc(C(=O)N2CCCCC2)cc1)c1cccc(Br)c1 | – | – | – | – | · | ·
CC(C)NC(=O)c1cccc(NC(=O)Nc2ccc(-c3cn[nH]c3)cc2OCCN(C)C)c1 | – | 5.3 | – | – | – | –
CN(CCO)c1ncnc2sccc12 | – | 6.6 | – | – | – | –
FC(F)(F)c1ccc(NC2=NCCC2)cc1 | – | – | – | – | · | ·
COc1cccc2cc(-c3ccccc3)c(=O)oc12 | – | – | – | – | · | ·
COc1ccc(CNC(=O)c2ccc3c(=O)n(Cc4ccc(Cl)cc4)c(=S)[nH]c3c2)cc1 | – | – | – | – | · | ·
N#C/C(=C\c1ccccc1[N+](=O)[O-])c1nc(-c2ccc(Br)cc2)cs1 | – | – | – | – | · | ·
Oc1oc(-c2ccccc2Br)nc1C=Nc1ccc(I)cc1 | – | 9.3 | – | – | – | –
CCOc1cc(S(=O)(=O)n2nnc3ccccc32)ccc1F | – | 5.1 | – | – | – | –
COc1c(F)c(F)c(OC)c(F)c1F | – | – | – | – | · | ·
Cc1cc(C)cc(-n2c(C)nc3cc(C(=O)NCc4ccco4)ccc32)c1 | – | – | – | – | · | ·
COC(=O)c1cc(S(=O)(=O)Nc2cccc(C(C)=O)c2)cn1C | – | – | – | – | · | ·
COc1cc(/C=C/c2nnc3c4ccccc4ncn23)cc(OC)c1OC | – | 8.4 | – | – | – | –
Nc1nnnn1/N=C/c1ccc(-c2ccc([N+](=O)[O-])cc2Br)o1 | – | – | – | – | · | ·
Oc1ccccc1C(Nc1nccs1)c1ccc2cccnc2c1O (configuration not stated) | – | – | – | – | · | ·
Cc1ccc2c(c1)cc1c(=O)n(CC(=O)NCCN3CCOCC3)nc(C)n12 | – | – | – | – | · | ·
NC(=O)c1ccccc1NC(=O)/C=C/c1ccccc1 | – | 7.7 | – | – | – | –
CC(C)CCn1c(=O)c2cccnc2n(Cc2cccc(F)c2)c1=O | – | 12 | – | – | – | –
O=C(Nc1c2c(nn1-c1ccc(Cl)cc1)CS(=O)(=O)C2)C1(c2ccc(Cl)cc2)CCCC1 | – | – | – | – | · | ·
C/C(CC(=O)N1CCN(C=O)CC1)=N\NC(=O)c1ccc(I)cc1 | – | – | – | – | · | ·
O=C(CCc1ccccc1)NCC1CCCN(Cc2ccon2)C1 (configuration not stated) | – | – | – | – | · | ·
O=C1C(c2ccc(F)cc2)N(C2CCCCC2)C(=O)CN1C1CCCCCC1 (configuration not stated) | – | 8.6 | – | – | – | –
